In ChEMBL document CHEMBL3988442, “University of Dundee, Small-Polar-MMV Screening Library” (2021):

Target: Chromo domain-containing protein 1 (Saccharomyces cerevisiae (strain ATCC 204508 / S288c) (Baker's yeast)) (UniProt P32657)
Assay: ScCHD-1 Enzyme Inhibition Assay
Assay type: functional
Parameters: scale not given: in the data most compounds retested in dose-response had high values
Details: 30 µM

Sequence of Chromo domain-containing protein 1 (Saccharomyces cerevisiae (strain ATCC 204508 / S288c) (Baker's yeast)) (P32657 whole entry, the tested form may be a part): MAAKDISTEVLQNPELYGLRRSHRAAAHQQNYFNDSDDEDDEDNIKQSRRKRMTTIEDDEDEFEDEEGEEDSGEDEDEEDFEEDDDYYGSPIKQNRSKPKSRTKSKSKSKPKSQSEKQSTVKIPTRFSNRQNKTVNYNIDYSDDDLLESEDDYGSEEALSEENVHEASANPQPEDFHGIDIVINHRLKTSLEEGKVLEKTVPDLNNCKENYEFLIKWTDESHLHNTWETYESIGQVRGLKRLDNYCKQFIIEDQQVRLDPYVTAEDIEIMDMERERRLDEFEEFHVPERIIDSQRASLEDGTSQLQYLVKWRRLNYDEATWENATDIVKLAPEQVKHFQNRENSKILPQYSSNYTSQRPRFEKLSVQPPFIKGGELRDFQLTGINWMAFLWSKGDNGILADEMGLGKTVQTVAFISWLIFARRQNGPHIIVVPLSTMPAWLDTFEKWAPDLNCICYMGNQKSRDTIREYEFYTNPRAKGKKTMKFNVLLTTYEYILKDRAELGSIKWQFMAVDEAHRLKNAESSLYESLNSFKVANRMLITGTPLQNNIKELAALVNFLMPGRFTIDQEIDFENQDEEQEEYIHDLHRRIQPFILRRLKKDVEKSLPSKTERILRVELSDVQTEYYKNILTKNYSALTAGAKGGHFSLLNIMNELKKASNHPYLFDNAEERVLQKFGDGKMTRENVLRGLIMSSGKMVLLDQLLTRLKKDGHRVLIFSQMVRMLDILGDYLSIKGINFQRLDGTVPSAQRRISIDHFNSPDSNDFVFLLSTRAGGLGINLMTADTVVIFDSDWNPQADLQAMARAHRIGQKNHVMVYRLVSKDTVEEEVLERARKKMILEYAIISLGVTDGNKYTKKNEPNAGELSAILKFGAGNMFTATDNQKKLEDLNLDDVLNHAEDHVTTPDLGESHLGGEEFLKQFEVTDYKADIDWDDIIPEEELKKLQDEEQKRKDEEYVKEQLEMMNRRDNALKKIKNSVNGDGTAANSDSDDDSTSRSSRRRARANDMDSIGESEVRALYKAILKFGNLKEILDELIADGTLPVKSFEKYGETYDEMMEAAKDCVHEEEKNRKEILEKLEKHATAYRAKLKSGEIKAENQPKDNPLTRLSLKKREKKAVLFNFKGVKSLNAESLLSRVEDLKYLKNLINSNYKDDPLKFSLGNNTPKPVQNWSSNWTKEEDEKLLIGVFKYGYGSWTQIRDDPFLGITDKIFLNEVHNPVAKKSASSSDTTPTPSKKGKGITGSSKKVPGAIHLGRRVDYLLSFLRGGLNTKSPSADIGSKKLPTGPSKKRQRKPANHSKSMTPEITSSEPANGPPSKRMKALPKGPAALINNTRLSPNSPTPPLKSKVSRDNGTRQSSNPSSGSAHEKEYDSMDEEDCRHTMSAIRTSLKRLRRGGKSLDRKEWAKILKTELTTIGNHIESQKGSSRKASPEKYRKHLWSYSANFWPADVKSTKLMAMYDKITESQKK

Structure (SMILES) | Percent Effect
Cn1cnnc1C1CCCN(C(=O)c2cc(Cl)c3c(c2)OCO3)C1 (stereo not given) | -5.32%
NC(=O)c1ccc(S(=O)(=O)NC(=O)COc2ccc3c(c2)CCC3)cc1 | 6.22%
Cc1ccccc1N1CCN(C(=O)c2ccc[nH]2)C(C)C1 (stereo not given) | -1.74%
CC(C)c1cc(NC(=O)CN2CCC(N3CCNC3=O)CC2)on1 | -7.14%
O=S(=O)(CCNC1CCc2ncnn2C1)c1ccccc1 (stereo not given) | 5.51%
c1ccc(-c2nc(CN3CCOC(Cn4cccn4)C3)no2)cc1 (stereo not given) | -6.08%
COc1ncccc1CNC(=O)NCCNC(=O)c1ccco1 | -6.18%
c1cnc(N2CCC3(CC2)CN(CC2CC2)c2ccccc23)nc1 | 9.61%
CN(C)S(=O)(=O)N1CCN(C(=O)c2ccc3ccn(C)c3c2)CC1 | -5.25%
Cc1ccc(C(CNC(=O)NCc2cc[nH]n2)N2CCOCC2)o1 (stereo not given) | -3.31%
COCCc1noc(CN2CCCCC2Cn2cc(C)cn2)n1 (stereo not given) | -1.31%
O=C(COCc1ccccc1)N1CCC(OCc2cccnc2)CC1 | -2.8%
CCc1n[nH]c(C2CN(C(=O)c3nc(C)ncc3Cl)CCO2)n1 (stereo not given) | 2.12%
COc1cc(CNC(=O)C2CC(=O)N(C(C)C)C2)ccn1 (stereo not given) | -3.72%
O=C(Cc1cccs1)N1CC[C@H]2[C@@H]1CCC(=O)N2c1cccnc1 | -11%
CS(=O)(=O)NCc1ncn2c1CN(C(=O)CC1CCCC1)CCC2 | -0.829%
CCOCC1CC2(CCN(C(=O)c3ccccc3F)CC2)CO1 (stereo not given) | -0.095%
CCn1c(C)cc(C(=O)N2CCCC(n3nc(C)nc3C)C2)c1C (stereo not given) | -5.05%
Cc1cnn(CC2CCCN2CC(=O)Nc2cc(C)nn2C)c1 (stereo not given) | -7.89%
O=C(c1ccco1)N1CCC2(CC1)C(=O)NCCN2CC1CC1 | -1.19%

Structure (SMILES) | Percent Effect
COc1ccc(C(=O)N2C[C@@H](CN3CCOCC3)[C@@H](CO)C2)c(C)c1 | -1.95%
O=C(c1ccc(F)cc1F)N1CC[C@H](O)[C@@H](N2CCOCC2)CC1 | -18.1%
Cc1cnn(C(C)C2CC2)c1NC(=O)c1cnccn1 (stereo not given) | 2.37%
COc1ncc(C2(O)CCN(Cc3ccccc3O)CC2)c(OC)n1 | -23.4%
CC1CCCN(C(=O)c2cccc(CS(C)(=O)=O)c2)C1 (stereo not given) | 20.9%
O=C(Nc1cccnc1)[C@H]1C[C@H]2OCC[C@H]2N(C(=O)c2ccsc2)C1 | 18.5%
CCC1CN(C(=O)c2ccc(Cl)cc2O)CCN1C(C)C (stereo not given) | -3.73%
Cc1cnc(C(=O)N2CCCCC2c2[nH]ncc2S(C)(=O)=O)cn1 (stereo not given) | -18.4%
CCN1C(=O)CCCC12CCCN(C(=O)c1conc1C)C2 (stereo not given) | -2.52%
COc1cc(C(=O)N2CCCS2(=O)=O)ccc1C | -8.07%
Cc1ncsc1-c1nnc(C2CCN(CC3CCCCC3)CC2)o1 | -21.3%
CCn1cnnc1CNC(=O)N1CCOCC1 | -2.64%
O=C1C(NCc2nnc3n2CCCC3)CCN1c1ccccc1 (stereo not given) | -2.81%
CC(NC(=O)CCn1cncn1)c1nnc2n1CCCCC2 (stereo not given) | -8.72%
CC(=O)N1[C@H](CN(C)C)C[C@@H]2CN(C(=O)c3cccc(F)c3)CC[C@@H]21 | -5.63%
Cc1ccc(C(N)c2cccc(S(C)(=O)=O)c2)cc1 (stereo not given) | -9.27%
COc1cccc2c1OCC(C(=O)N1CCN(S(C)(=O)=O)CC1)C2 (stereo not given) | -8.92%
Cc1ccc(C(=O)N2C[C@@H](OCC3CCOCC3)[C@H]3OCCC[C@H]32)o1 | 18.8%
CC(Cn1cccn1)NC(=O)N1CCN(Cc2cccs2)CC1 (stereo not given) | 71.3%
Cc1nc(C2CCCN(C(=O)CO)C2)cc(N2CCOCC2)n1 (stereo not given) | -5.28%
